# According to PubChem BioAssay (NCI):
# The panel holds about 79,000 compounds, 15% with a hit somewhere; the sample as a whole holds those more often. Values without a mark were called inactive. Calls of active or inactive are those of the source. Rule as the data show it: active = growth inhibition above about 70%; inactive = the rest.
# Key:
# [1] = NCI Yeast Anticancer Drug Screen. Data for the rad52 strain (AID 147);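 also: 0% = growth of vehicle-treated control cultures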; details: S. cerevisiae rad52 mutant growth inhibition, hits give high values
# Method in brief: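 Compounds are applied to a genetically defined yeast strain lacking normal DNA damage repair, and inhibition of growth is expressed relative to cultures given vehicle only.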
# [2] = NCI Yeast Anticancer Drug Screen. Data for the wt1 strain (AID 149);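 also: 0% = growth of vehicle-treated wt1 cultures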; details: S. cerevisiae wt1 strain (SPY 50644) growth inhibition, hits give high values
# Method in brief: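 The wt1 strain was treated with compounds, and growth was compared with vehicle-treated cultures to give inhibition.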
# [3] = NCI Yeast Anticancer Drug Screen. Data for the rad50EPP+ strain (AID 151);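 also: 0% = growth of vehicle-treated control cultures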; details: S. cerevisiae rad50 mutant strain, hits give high values
# Method in brief: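 Compounds were applied to the rad50EPP+ yeast strain, which bears a defined DNA repair alteration, and growth inhibition was determined relative to vehicle-treated cultures.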
# [4] = NCI Yeast Anticancer Drug Screen. Data for the mgt1 strain (AID 153); details: S. cerevisiae mgt1 mutant growth inhibition, hits give high values
# Method in brief: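 Strain: mgt1 yeast, one of a set carrying defined DNA damage repair or cell cycle control alterations. Compound-treated growth compared with vehicle.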
# [5] = NCI Yeast Anticancer Drug Screen. Data for the rad50 strain (AID 155);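 also: 0% = growth of vehicle-only cultures of the same strain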; details: S. cerevisiae rad50 strain growth inhibition, hits give high values
# Method in brief: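 Cells are treated with compound, grown, and their growth is then scored against vehicle-only cultures of the same repair-deficient yeast strain.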
# [6] = NCI Yeast Anticancer Drug Screen. Data for the mec2-1 strain (AID 157); details: S. cerevisiae mec2-1 strain, hits give high values
# Method in brief: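 Strain: mec2-1 (DNA repair/cell cycle alteration). Compound exposure, then growth measured; inhibition expressed relative to vehicle.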
# [7] = NCI Yeast Anticancer Drug Screen. Data for the rad14 strain (AID 159);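 also: 0% = growth of vehicle-treated control cultures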; details: S. cerevisiae rad14 strain growth inhibition, hits give high values
# Method in brief: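 Readout: yeast growth inhibition, referenced to vehicle-only cultures. Strain bears a defined alteration in DNA damage repair.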
# [8] = NCI Yeast Anticancer Drug Screen. Data for the sgs1 mgt1 strain (AID 161);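 also: 0% = growth of cultures given vehicle only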; details: S. cerevisiae sgs1 mgt1 strain, hits give high values
# Method in brief: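 Mutant yeast exposed to compound; growth scored against vehicle-only wells.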
# [9] = NCI Yeast Anticancer Drug Screen. Data for the CLN2oe strain (AID 163);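 also: 0% = growth of vehicle-only control cultures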; details: S. cerevisiae CLN2oe strain, hits give high values
# Method in brief: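 Growth of a genetically modified yeast strain is measured after compound exposure and compared with cultures given vehicle alone.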
# [10] = NCI Yeast Anticancer Drug Screen. Data for the cln2 rad14 strain (AID 165);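 also: 0% = growth equal to vehicle treated cultures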; details: S. cerevisiae cln2 rad14 strain, hits give high values
# Method in brief: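 Compounds are applied to the cln2 rad14 yeast strain, and growth is then compared with that of vehicle-treated cultures to give inhibition.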
# [11] = NCI Yeast Anticancer Drug Screen. Data for the bub3 strain (AID 167); details: S. cerevisiae bub3 mutant strain, hits give high values
# Method in brief: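 Part of a panel of yeast mutants defective in DNA damage repair or cell cycle regulation. Each strain is grown with compound, and inhibition is calculated relative to solvent-treated cultures.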
# [12] = NCI Yeast Anticancer Drug Screen. Data for the wt2 strain (AID 169);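 also: 0% = growth of vehicle-treated yeast cultures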; details: S. cerevisiae wt2 strain growth inhibition, hits give high values
# Method in brief: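 This strain belongs to a panel of yeast strains with defined genetic alterations in DNA damage repair or cell cycle control. Compounds are applied, and growth inhibition is measured against vehicle-treated cultures.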
# [13] = NCI Yeast Anticancer Drug Screen. Data for the mlh1 strain (AID 171);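 also: 0% = growth of vehicle-treated control cultures of the same strain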; details: S. cerevisiae mlh1 strain growth inhibition, hits give high values
# Method in brief: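 Growth of the mutant yeast strain after compound exposure, expressed as inhibition relative to vehicle-only controls.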
# [14] = NCI Yeast Anticancer Drug Screen. Data for the sgs1 strain (AID 173);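 also: 0% = growth of vehicle-only control cultures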; details: S. cerevisiae sgs1 mutant, hits give high values
# Method in brief: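 Growth of a yeast strain bearing a defined genetic alteration is measured after compound treatment. Inhibition is expressed relative to vehicle-only controls.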
# [15] = NCI Yeast Anticancer Drug Screen. Data for the mlh1 rad18 strain (AID 175); details: S. cerevisiae mlh1 rad18 strain growth inhibition, hits give high values
# Method in brief: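 Read-out is yeast growth inhibition, calculated against vehicle-only controls. The compound was applied to a strain engineered with DNA damage repair alterations.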
# [16] = NCI Yeast Anticancer Drug Screen. Data for the rad18 strain (AID 177); details: S. cerevisiae rad18 mutant growth inhibition, hits give high values
# Method in brief: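 Growth of the mutant yeast strain after compound exposure, normalised to vehicle-only cultures.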
# [17] = at 5.0 µM (retest, dose inferred, filed as 0.5)
# [18] = at 50.0 µM (retest, dose inferred, filed as 5.0)
structure (smiles),measurement,setting,value
CCC1(OC(=O)CN)C(=O)OCc2c1cc1n(c2=O)Cc2cc3ccccc3nc2-1 (stereo not drawn),growth inhibition,[1]; at 1.2 µM,93% (active)
same,growth inhibition,[1]; at 3.7 µM,95% (active)
same,growth inhibition,[1]; at 11.0 µM,96% (active)
same,growth inhibition,[1]; at 33.0 µM,97% (active)
same,growth inhibition,[1]; at 100.0 µM,97% (active)
same,growth inhibition,[2]; at 1.2 µM,-1%
same,growth inhibition,[2]; at 3.7 µM,4%
same,growth inhibition,[2]; at 11.0 µM,51%
same,growth inhibition,[2]; at 33.0 µM,88% (active)
same,growth inhibition,[2]; at 100.0 µM,94% (active)
same,growth inhibition,[3]; at 1.2 µM,45%
same,growth inhibition,[3]; at 3.7 µM,67%
same,growth inhibition,[3]; at 11.0 µM,85% (active)
same,growth inhibition,[3]; at 33.0 µM,92% (active)
same,growth inhibition,[3]; at 100.0 µM,93% (active)
same,growth inhibition,[4]; at 1.2 µM,20%
same,growth inhibition,[4]; at 3.7 µM,25%
same,growth inhibition,[4]; at 11.0 µM,50%
same,growth inhibition,[4]; at 33.0 µM,80% (active)
same,growth inhibition,[4]; at 100.0 µM,91% (active)
same,growth inhibition,[5]; at 1.2 µM,94% (active)
same,growth inhibition,[5]; at 3.7 µM,96% (active)
same,growth inhibition,[5]; [17],97% (active)
same,growth inhibition,[5]; at 11.0 µM,97% (active)
same,growth inhibition,[5]; at 33.0 µM,97% (active)
same,growth inhibition,[5]; [18],97% (active)
same,growth inhibition,[5]; at 50.0 µM,98% (active)
same,growth inhibition,[5]; at 100.0 µM,97% (active)
same,growth inhibition,[6]; at 1.2 µM,19%
same,growth inhibition,[6]; at 3.7 µM,82% (active)
same,growth inhibition,[6]; [17],84% (active)
same,growth inhibition,[6]; at 11.0 µM,96% (active)
same,growth inhibition,[6]; at 33.0 µM,97% (active)
same,growth inhibition,[6]; [18],95% (active)
same,growth inhibition,[6]; at 50.0 µM,99% (active)
same,growth inhibition,[6]; at 100.0 µM,98% (active)
same,growth inhibition,[7]; at 1.2 µM,4%
same,growth inhibition,[7]; at 3.7 µM,23%
same,growth inhibition,[7]; at 11.0 µM,76% (active)
same,growth inhibition,[7]; at 33.0 µM,93% (active)
same,growth inhibition,[7]; at 100.0 µM,96% (active)
same,growth inhibition,[8]; [17],62%
same,growth inhibition,[8]; [18],96% (active)
same,growth inhibition,[8]; at 50.0 µM,94% (active)
same,growth inhibition,[9]; at 1.2 µM,37%
same,growth inhibition,[9]; at 3.7 µM,37%
same,growth inhibition,[9]; at 11.0 µM,62%
same,growth inhibition,[9]; at 33.0 µM,80% (active)
same,growth inhibition,[9]; at 100.0 µM,88% (active)
same,growth inhibition,[10]; [17],49%
same,growth inhibition,[10]; [18],92% (active)
same,growth inhibition,[10]; at 50.0 µM,89.2% (active)
same,growth inhibition,[11]; at 1.2 µM,9%
same,growth inhibition,[11]; at 3.7 µM,13%
same,growth inhibition,[11]; [17],8%
same,growth inhibition,[11]; at 11.0 µM,44%
same,growth inhibition,[11]; at 33.0 µM,79% (active)
same,growth inhibition,[11]; [18],94% (active)
same,growth inhibition,[11]; at 50.0 µM,96.9% (active)
same,growth inhibition,[11]; at 100.0 µM,92% (active)
same,growth inhibition,[12]; at 1.2 µM,0%
same,growth inhibition,[12]; at 3.7 µM,4%
same,growth inhibition,[12]; at 11.0 µM,67%
same,growth inhibition,[12]; at 33.0 µM,90% (active)
same,growth inhibition,[12]; at 100.0 µM,95% (active)
same,growth inhibition,[13]; at 1.2 µM,3%
same,growth inhibition,[13]; at 3.7 µM,15%
same,growth inhibition,[13]; at 11.0 µM,70% (active)
same,growth inhibition,[13]; at 33.0 µM,93% (active)
same,growth inhibition,[13]; at 100.0 µM,96% (active)
same,growth inhibition,[14]; at 1.2 µM,8%
same,growth inhibition,[14]; at 3.7 µM,38%
same,growth inhibition,[14]; at 11.0 µM,85% (active)
same,growth inhibition,[14]; at 33.0 µM,94% (active)
same,growth inhibition,[14]; at 100.0 µM,95% (active)
same,growth inhibition,[15]; [17],42%
same,growth inhibition,[15]; [18],-13%
same,growth inhibition,[15]; at 50.0 µM,97.3% (active)
same,growth inhibition,[16]; at 1.2 µM,31%
same,growth inhibition,[16]; at 3.7 µM,33%
same,growth inhibition,[16]; at 11.0 µM,58%
same,growth inhibition,[16]; at 33.0 µM,80% (active)
same,growth inhibition,[16]; at 100.0 µM,89% (active)
